In PubChem BioAssay AID602274 (Sanford-Burnham Center for Chemical Genomics, 2012):
The whole screen tested about 360,000 compounds, of which about 160 (0.044%) were called active. This is one part of a sample in which actives are shown more often than they occur. Values without a mark were called inactive. Cut-off read from the data, not from the text of the source: active = survival enhancement above about 18%; inactive = the rest.

Experiment: compounds raising survival of dissociated human iPSCs – cell-based, ATPlite luminescence, primary screen (AID 602274);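 note: cells exposed to compounds for 16 hours before the ATP read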
Settings: hiPSC single-cell survival, at 20 µM, active compounds read high, 100% = ROCK inhibitor wells, 0% = DMSO

| Compound | survival enhancement |
| --- | --- |
| COc1cc(C(=O)NC(=S)NCc2ccco2)cc(OC)c1OC | -1.8% |
| Cc1cc2cc3c(cc2nc1SCC(=O)Nc1c(C)cccc1C)CCC3 | -1.9% |
| Cc1ccc(S(=O)(=O)N2CCOCC2)cc1NC(=O)COC(=O)c1cnccn1 | -1.4% |
| O=c1[nH]cccc1-c1nc2ccccc2n1Cc1ccc(Cl)cc1 | 1.9% |
| CC(=O)Nc1ccc(S(=O)(=O)Oc2ccc(/C=N/N=C3/NC(=O)C(CC(=O)O)S3)cc2)cc1 (stereo unspecified) | 2% |
| O=C(CN1C(=O)c2cccnc2Oc2ccc(Cl)cc21)Nc1ccc(F)cc1 | -2% |
| COC(=O)C(C)Sc1ccc2nnc(-c3cccc(F)c3)n2n1 (stereo unspecified) | 1.5% |
| COC(=O)C1=NNC2(c3ccc(C)cc3)C(=O)N(c3cccc(C)c3C)C(=O)C12 (stereo unspecified) | 1.4% |
| COc1ccc(CCNC(=O)CN2C(=O)COc3ccc(S(=O)(=O)N4CCCC4)cc32)cc1OC | 0.4% |
| COc1ccc(C(=O)NNC(=O)c2cnccn2)cc1[N+](=O)[O-] | -1.9% |
| COc1ccc(C(C#N)(CC(=O)O)c2cnccn2)cc1OC (stereo unspecified) | 27% (active) |
| O=[n+]1c2c(n([O-])c3cc(Br)ccc31)CCC2 | 3.1% |
| CCCCSc1nnc2c(n1)OC=Nc1ccccc1-2 | 1% |
| CCc1ccc([C@@H]2CC(=O)[C@@H]3CN(S(=O)(=O)c4ccc(C)cc4)[C@H](c4ccc(Cl)cc4)C[C@@H]3N2S(=O)(=O)c2ccc(C)cc2)cc1 | 0.5% |
| COc1cc(CO)c(C2(CO)CCCC2)cc1OC | 3.1% |
| C=CCSc1nc(Cc2ccc(Cl)cc2)nc2ccccc12 | -1.7% |
| C/C(=N\Nc1cccc(C(=O)O)c1)c1ccc2c(c1)Nc1ccccc1S2 | -0.6% |
| O=C(COC(=O)C12CC3CC(CC(O)(C3)C1)C2)NC12CC3CC(CC(C3)C1)C2 | 4.1% |
| CCOC(=O)C1(Cc2cccc(OC)c2)CCCN(S(=O)(=O)c2cccnc2)C1 (stereo unspecified) | 1.2% |
| Cc1ccc(OS(=O)Nc2cccc3nccnc23)cc1 (stereo unspecified) | 1.2% |
| CCOC(=O)c1ccn(-c2nc(-c3ccco3)cc(C(F)(F)F)n2)n1 | -0.8% |
| Cc1nccn1-c1ccc(NC(=O)[C@H]2O[C@@H](n3cnc4c(N)ncnc43)[C@H](O)[C@@H]2O)cc1 | 1.4% |

| Compound | survival enhancement |
| --- | --- |
| COc1cccc(OC)c1C(=O)Nc1ccc(Cc2ccncc2)cc1 | 0.6% |
| CCC(=NC1CC(C)(C)NC(C)(C)C1)C1=C(O)CC(C)(C)CC1=O | -1.8% |
| Cc1ccc(NC(=O)c2cnc(SCC(=O)NCC3CCCO3)n(C)c2=O)cc1 (stereo unspecified) | 1.7% |
| O=C(CSc1nnc(CN2CCCC2)n1-c1ccc(F)cc1)c1ccc2c(c1)OCO2 | 0% |
| CCc1nnc(NC(=O)C2CC(=O)N(c3ccc4c(c3)OCCO4)C2)s1 (stereo unspecified) | -0.7% |
| COc1cc(OC)cc(-c2c(C#Cc3ccsc3)c3cc(-c4ccc(SC)cc4)ccc3n2C)c1 | 1.4% |
| COc1ccc(Cl)cc1NC(=O)[C@@H]1CCCN1C(=O)c1cccs1 | 1.2% |
| Cc1ccc2cccc(S(=O)(=O)N3CCN(c4ccccc4F)CC3)c2n1 | 0% |
| O=C1CCC[C@@H]2CC(N3CCCCC3)C[C@@H]3CCN1[C@H]23 (stereo partly specified) | -1.2% |
| COc1ccc(C(C(=O)NCc2ccccc2)N(Cc2cccs2)C(=O)c2cnccn2)cc1 (stereo unspecified) | 6.6% |
| O=C(Nc1ccccc1-c1ccccc1)c1ccccc1[N+](=O)[O-] | 0.6% |
| O=C(CNCCC1=CCCCC1)Nc1ccccc1N1CCCCCC1 | -0.7% |
| CCOC(=O)C1=CCC2C(=O)N(Cc3ccccc3)C(=O)C12 (stereo unspecified) | -0.2% |
| c1ccc2cc3c(NCCN4CCOCC4)ccnc3cc2c1 | -2.3% |
| CC(C)(C)C(=O)NCCCNc1ccc([N+](=O)[O-])cc1 | -0.5% |
| CCc1nc2ccc(C(=O)Nc3cccc(OC)c3)cn2c1N(CCC(C)C)CCN(C)C | -0.8% |
| CCn1c2c(c3ccc(OC)cc31)CCCC2=O | 0.7% |
| CC1(C)COC(c2cccn2Cc2ccccc2Cl)=N1 | 4.1% |
| CCc1nc2ccccc2n(CCOCCOCCn2c(=O)c(CC)nc3ccccc32)c1=O | 2.6% |
| Cc1c(-c2nn(C)c(=O)c3ccccc23)oc2ccc(F)cc2c1=O | -1.5% |
| NNC(=O)c1cnn(-c2ccccc2)c1C(F)(F)F | -0.5% |
| CC(CCc1ccc(O)cc1)NCc1ccc(Cl)cc1Cl (stereo unspecified) | 0.5% |

| Compound | survival enhancement |
| --- | --- |
| O=C(Nc1ccncc1)c1c(F)cccc1F | 39.6% (active) |
| O=C(COC(=O)C1(c2ccc(F)cc2)CCCC1)N1CCNC1=O | 0.5% |
| C1=C(N2CCOCC2)/C(=C/c2nc3ccccc3[nH]2)CC1 | 3.5% |
| CC1CCCCC12NC(=O)N(CC(=O)N1CCN(c3ccccc3)CC1)C2=O (stereo unspecified) | -0.5% |
| Cc1noc(C)c1NC(=O)Nc1ccc2c(c1)C(=O)N([C@H](C)CO)C[C@H](C)[C@@H](CN(C)C(=O)Nc1ccc(C(F)(F)F)cc1)O2 | -1.8% |
| O=C(CCCN1C(=O)c2ccccc2C1=O)Oc1ccc(Cl)cc1 | 3.7% |
| N=C1C(=O)OCC1c1ccccc1NC(=O)CN1CCCCC1 (stereo unspecified) | -0.4% |
| CCN(CC)c1ccc(NC(=O)c2ccc(=O)[nH]c2)cc1S(=O)(=O)Nc1ccc(OC)cc1 | 1.7% |
| O=C(NCc1ccccc1CN1CCCC1)c1cccc(S(=O)(=O)Nc2ccc(F)cc2)c1 | -0.3% |
| O=C(Nc1ccc(N2CCN(C(=O)c3ccccc3)CC2)c(Cl)c1)c1ncn[nH]1 | 0.4% |
| COc1ccc(C(=O)CSc2nnc(NC(=O)C3CC(=O)N(c4cccc(OC)c4)C3)s2)cc1 (stereo unspecified) | 0.9% |
| Cc1c(C=O)c2ccccn2c1C(=O)c1ccncc1 | 0.1% |
| Cc1cc(=O)n2nc(N3CCCC(C(=O)NCCC4=CCCCC4)C3)sc2n1 (stereo unspecified) | 1.7% |
| CCNC(=O)Nc1ccc(S(=O)(=O)Nc2cnc(C)nc2C)cc1 | -0.1% |
| COc1ccc(N2C(=O)/C(=C\c3ccco3)N=C2SCC(N)=O)cc1Cl | -1.3% |
| Cc1c(S(=O)(=O)N2CC(C)CC(C)C2)c(=O)n(C)c(=O)n1C (stereo unspecified) | -0.4% |
| CC(C)Oc1ccc(S(=O)(=O)N2CCOCC2)cc1NC(=O)C1CSC2(C)CCC(=O)N12 (stereo unspecified) | -0.5% |
| COc1ccc(-c2ccc(CNCCCN3CCOCC3)o2)cc1Cl | -1.8% |
| CCCCN1C(=O)CC(N2CCOCC2)C1=O (stereo unspecified) | 1.8% |
| CC(C)CCOc1ccc(C(=O)Nc2cc(S(=O)(=O)N3CCOCC3)ccc2N2CCOCC2)cc1 | -2.4% |
| CCCCNC(=O)CCn1nc(-c2ccc(Cl)cc2)ccc1=O | 0% |
| O=C(O)c1ccc(NS(=O)(=O)c2ccc3c(c2)C(=O)c2cc(S(=O)(=O)Nc4ccc(C(=O)O)cc4)ccc2-3)cc1 | 4.4% |

| Compound | survival enhancement |
| --- | --- |
| N#Cc1ccccc1Sc1ccccc1C(=O)OCC(=O)NC1CCCCC1 | 1% |
| CC1(C(=O)NS(=O)(=O)c2cccc(F)c2)CCN1C(=O)Cc1cc(F)ccc1F (stereo unspecified) | 0.9% |
| CCOc1ccc(OCC)c(-c2c(=O)n(OCc3ccc(Cl)cc3)c3ccccc3[n+]2[O-])c1 | 0% |
| COc1ccccc1NC(=O)C(C)OC(=O)CC1CCCC1 (stereo unspecified) | -0.5% |
| CC(C)C[C@H](NC(=O)C1CCC(CNC(=O)[C@@H]2CCCN2C(=O)OC(C)(C)C)CC1)C(=O)O (stereo partly specified) | 0.8% |
| CC[C@H]1OC(=O)[C@H](C)[C@@H](O[C@H]2C[C@@](C)(OC)[C@@H](O)[C@H](C)O2)[C@H](C)[C@@H](O[C@@H]2O[C@H](C)C[C@H](N(C)C)[C@H]2O)[C@](C)(O)C[C@@H](C)[C@@H]2N[C@@H](COCCOC)O[C@H]([C@H]2C)[C@]1(C)O | 1.7% |
| O=C(c1ccc(F)cc1)c1cn(Cc2ccc(F)cc2)c2cc3c(cc2c1=O)OCCO3 | -1.1% |
| Cc1ccc(Cl)c(OCC(=O)N(C)CC(=O)Nc2ccc(N3CCOCC3)cc2)c1 | 0% |
| CCc1c(C)sc(NC(=O)c2cccs2)c1C(N)=O | -1.4% |
| CC1CCCCC1NC(=O)Cn1c(=O)cnc2ccccc21 (stereo unspecified) | -0.7% |
| Cc1noc(C)c1CSc1nc2cc(S(=O)(=O)N3CCOCC3)ccc2o1 | 8.5% |
| C=CCn1c(C23CC4CC(CC(C4)C2)C3)n[nH]c1=S | -0.3% |
| Cc1ccc(CCN2CC(C(=O)NCCc3ccccc3)CC2=O)cc1 (stereo unspecified) | 0.1% |
| Cn1c(=O)c2c(nc(Br)n2CCSc2nc3ccccc3o2)n(C)c1=O | 1.6% |
| COc1cc(OC)cc(C(=O)Nc2ncc3c(n2)CC(C)(C)CC3=O)c1 | 1.7% |
| CCN(CC(=O)Nc1ccc(Cl)c(S(=O)(=O)N(C)C)c1)Cc1nc2ccccc2c(=O)[nH]1 | -0.1% |
| COCCC(=O)N1CCC(Oc2ccc(C(=O)NCc3ccon3)cc2)CC1 | -0.4% |
| CCNC(=O)N1CCCC(C(=O)c2ccc(-c3ccccc3)cc2)C1 (stereo unspecified) | 1.4% |
| CCCCN(C(=O)c1ccc2ccccc2c1)c1c(N)n(CCCC)c(=O)[nH]c1=O | -0.4% |
| Cc1cccc([C@@H]2[C@@H]3C(=O)N(Cc4ccccc4)C(=O)[C@@H]3[C@]3(Cc4ccc(Cl)cc4)C(=O)N(c4cccc(Cl)c4)C(=O)N23)c1 | -0.6% |
